# Results from PubChem BioAssay.
# Activity calls are given as the source filed them.
# Assays:
# [1] = tested on: Plasmodium falciparum Sir2 (PF13_0152, Sir2A); assay: pfSir2 binders on small-molecule microarrays, primary screen, biochemical, small-molecule microarray, 635 nm fluorescence (AID 1098); settings: small-molecule microarray binding, fluorescence 635 nm; higher = more signal;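 also: score merges spot fluorescence intensity with its signal-to-noise ratio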
# [2] = small-molecule microarray binders of probe aDKK1, primary screen, biochemical, biotinylated probe, 635/667 nm fluorescence (AID 1099); settings: higher = more signal;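 also: score merges 667nm spot fluorescence with signal to noise across triplicate slides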
# [3] = small-molecule microarray binders of probe aCHRDL2, primary screen, biochemical, biotinylated probe, 635/667 nm fluorescence (AID 1100); settings: higher = more signal
# [4] = splicing luciferase reporter signal modulators, primary screen, spliceosome inhibition project, cell-based, HEK293, splice +/- reporter (AID 1101); settings: luminescence, 24 h, higher = more signal, called active from +8 up or from −8 down;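 also: HEK293 cells carrying a splicing-competent luciferase reporter gene; test concentration not given here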
# [5] = target: Fibroblast growth factor 10 (Homo sapiens) (UniProt O15520); assay: FGF10 binders on small-molecule microarrays, primary screen, biochemical, small-molecule microarray, 635 nm fluorescence (AID 1102); settings: FGF10 binding, fluorescence 635 nm, higher = more signal
# [6] = tested on: glycogen synthase kinase-3 (GSK3A per assay name; protocol says GSK3B); assay: GSK3 binders on small-molecule microarrays, primary screen, biochemical, small-molecule microarray, 635 nm fluorescence, GSK3A (AID 1103); settings: small-molecule microarray binding, fluorescence 635 nm; higher = more signal; also: the record names both GSK3A and GSK3B
# [7] = target: Epidermal growth factor receptor (Homo sapiens) (UniProt P00533); assay: EGFR binders on small-molecule microarrays, primary screen, biochemical, small-molecule microarray, 635 nm fluorescence (AID 1104); settings: EGFR binding, higher = more signal;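 also: score merges 667 nm emission intensity with spot signal to noise over triplicate slides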
# [8] = target: Follistatin-related protein 3 (Homo sapiens) (UniProt O95633); assay: FSTL3 binders on small-molecule microarrays, primary screen, biochemical, small-molecule microarray, 635 nm fluorescence (AID 1105); settings: FSTL3 binding, higher = more signal;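 also: score merges emission near 667 nm and signal to noise per printed spot across three slides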
# [9] = target: Dickkopf-related protein 1 (Homo sapiens) (UniProt O94907); assay: DKK1 binders on small-molecule microarrays, primary screen, biochemical, small-molecule microarray, 635 nm fluorescence scan (AID 1106); settings: DKK1 binding, higher = more signal;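 also: score merges emission near 667 nm with signal to noise over three replicate slides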
# [10] = tested on: Inhibin beta A chain (activin A); assay: INHBA (activin A) binders on microarrays, primary screen, biochemical, small-molecule microarray, 635 nm fluorescence scan (AID 1107); settings: small-molecule microarray binding, higher = more signal;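 also: mouse activin A protein probed at 4.33 µg/mL on printed slides; score merges bound-protein fluorescence near 667 nm with spot signal-to-noise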
# [11] = tested on: Human papillomavirus type 1a protein E7 (residues 44-93); assay: HPV1a E7 fragment binders on microarrays, primary screen, biochemical, small-molecule microarray, residues 44-93, 635 nm fluorescence (AID 1108); settings: small-molecule microarray binding, fluorescence 635 nm; higher = more signal;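 also: E7 fragment applied at 1 µg/mL in TBST for 1 h at 4 C; score combines spot fluorescence with its signal to noise ratio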
# [12] = modulators of HCV replicon luciferase signal, primary screen, HCV replication inhibitor project, Huh7 cells, luciferase reporter (AID 1109); settings: 48 h, higher = more signal;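 also: huh7 hepatoma cells harbouring a luciferase neomycin HCV replicon reporter; luciferase luminescence as measure of HCV replicon replication; test concentration not given here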
# [13] = target: Left-right determination factor 2 (Homo sapiens) (UniProt O00292); assay: LEFTY2 binders on small-molecule microarrays, primary screen, biochemical, small-molecule microarray, 635 nm fluorescence scan (AID 1110); settings: LEFTY2 binding, higher = more signal
# [14] = target: Calmodulin-1 (Homo sapiens) (UniProt P0DP23); assay: CALM1 binders on microarrays, EGTA buffer, profiling panel, biochemical, small-molecule microarray, Cy5-labelled CALM1 (AID 1111); settings: Cy5-CALM1 binding fluorescence, higher = more signal;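 also: labelled calmodulin applied in Tris saline Tween buffer holding calcium plus EGTA and DTT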
# [15] = target: Calmodulin-1 (Homo sapiens) (UniProt P0DP23); assay: calcium-bound CALM1 binders on microarrays, profiling panel, artefact control for SMM control-protein annotation, biochemical, small-molecule microarray, Cy5-labelled CALM1, plus calcium (AID 1112); settings: Cy5-CALM1 binding fluorescence, higher = more signal;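 also: score merges spot fluorescence with signal to noise from triplicate slides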
# [16] = small-molecule microarray binders of probe aWnt5a, primary screen, biochemical, biotinylated probe, 635/667 nm fluorescence (AID 1113); settings: higher = more signal;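 also: score merges 667 nm fluorescence intensity with signal-to-noise per printed feature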
# [17] = small-molecule microarray binders of probe aShh, primary screen, biochemical, biotinylated probe, 635/667 nm fluorescence (AID 1114); settings: higher = more signal;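 also: probe is biotin-labelled aShh protein from a stem cell growth factor screen; measures binding of labelled protein to compounds printed on the slide; score merges feature fluorescence at 667 nm with signal-to-noise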
# [18] = small-molecule microarray binders of probe aNog, primary screen, biochemical, biotinylated probe, 635/667 nm fluorescence (AID 1115); settings: higher = more signal;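 also: probe is biotinylated aNog protein used at 0.15 µg/mL for 1 h at 4 C; z-score combines 667 nm fluorescence of each spot with its signal to noise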
# [19] = target: Torsin-1A-interacting protein 1 (Homo sapiens) (UniProt Q5JTV8); assay: LAP1 binders from COS7 cell lysate, primary screen, small-molecule microarray, 635/667 nm fluorescence (AID 1116); settings: COS7-hLAP1 lysate binding, 635 nm fluorescence, higher = more signal
# [20] = target: Alpha-bungarotoxin (Bungarus multicinctus) (UniProt P60615); assay: alpha-bungarotoxin binders on microarray, profiling panel, artefact control for SMM control protein annotation, biochemical, small-molecule microarray, Alexa647 label, 635/667 nm fluorescence (AID 1117); settings: alpha-BTX-A647 binding fluorescence, higher = more signal
# Alpha-bungarotoxin (Bungarus multicinctus), sequence (P60615 whole entry, looked up): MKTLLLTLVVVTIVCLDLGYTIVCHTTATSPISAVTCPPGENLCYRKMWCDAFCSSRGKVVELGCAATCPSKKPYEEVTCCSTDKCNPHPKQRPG
# Dickkopf-related protein 1 (Homo sapiens), sequence (O94907 whole entry, looked up): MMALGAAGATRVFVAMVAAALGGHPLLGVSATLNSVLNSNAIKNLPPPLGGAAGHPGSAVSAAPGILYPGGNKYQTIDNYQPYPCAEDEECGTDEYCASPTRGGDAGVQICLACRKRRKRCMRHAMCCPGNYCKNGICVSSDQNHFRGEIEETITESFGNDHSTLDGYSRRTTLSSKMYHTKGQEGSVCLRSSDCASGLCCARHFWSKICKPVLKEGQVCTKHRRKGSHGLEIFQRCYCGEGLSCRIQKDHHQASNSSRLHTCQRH
# Fibroblast growth factor 10 (Homo sapiens), sequence (O15520 whole entry, looked up): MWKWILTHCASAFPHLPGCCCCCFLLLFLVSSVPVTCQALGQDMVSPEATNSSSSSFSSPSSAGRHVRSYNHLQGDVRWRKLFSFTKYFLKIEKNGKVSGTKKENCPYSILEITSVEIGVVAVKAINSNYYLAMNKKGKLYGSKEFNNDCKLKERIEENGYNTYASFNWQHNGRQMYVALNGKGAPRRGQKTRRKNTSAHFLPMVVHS
# Torsin-1A-interacting protein 1 (Homo sapiens), sequence (Q5JTV8 whole entry, looked up): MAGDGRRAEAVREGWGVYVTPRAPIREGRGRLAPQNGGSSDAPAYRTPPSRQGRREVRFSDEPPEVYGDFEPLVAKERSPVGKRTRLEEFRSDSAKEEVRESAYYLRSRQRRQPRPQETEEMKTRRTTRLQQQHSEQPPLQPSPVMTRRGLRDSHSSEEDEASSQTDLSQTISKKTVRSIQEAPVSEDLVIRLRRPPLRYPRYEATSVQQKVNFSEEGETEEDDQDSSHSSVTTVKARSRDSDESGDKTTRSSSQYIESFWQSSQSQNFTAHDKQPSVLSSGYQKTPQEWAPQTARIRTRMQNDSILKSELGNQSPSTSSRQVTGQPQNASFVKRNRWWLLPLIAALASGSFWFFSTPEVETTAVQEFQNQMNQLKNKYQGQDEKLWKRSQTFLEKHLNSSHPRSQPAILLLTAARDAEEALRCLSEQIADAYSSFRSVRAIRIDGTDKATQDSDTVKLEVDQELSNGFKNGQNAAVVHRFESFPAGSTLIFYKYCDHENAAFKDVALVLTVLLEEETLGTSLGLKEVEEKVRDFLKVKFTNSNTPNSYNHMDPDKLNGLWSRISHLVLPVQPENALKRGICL
# Epidermal growth factor receptor (Homo sapiens), sequence (P00533 whole entry, looked up): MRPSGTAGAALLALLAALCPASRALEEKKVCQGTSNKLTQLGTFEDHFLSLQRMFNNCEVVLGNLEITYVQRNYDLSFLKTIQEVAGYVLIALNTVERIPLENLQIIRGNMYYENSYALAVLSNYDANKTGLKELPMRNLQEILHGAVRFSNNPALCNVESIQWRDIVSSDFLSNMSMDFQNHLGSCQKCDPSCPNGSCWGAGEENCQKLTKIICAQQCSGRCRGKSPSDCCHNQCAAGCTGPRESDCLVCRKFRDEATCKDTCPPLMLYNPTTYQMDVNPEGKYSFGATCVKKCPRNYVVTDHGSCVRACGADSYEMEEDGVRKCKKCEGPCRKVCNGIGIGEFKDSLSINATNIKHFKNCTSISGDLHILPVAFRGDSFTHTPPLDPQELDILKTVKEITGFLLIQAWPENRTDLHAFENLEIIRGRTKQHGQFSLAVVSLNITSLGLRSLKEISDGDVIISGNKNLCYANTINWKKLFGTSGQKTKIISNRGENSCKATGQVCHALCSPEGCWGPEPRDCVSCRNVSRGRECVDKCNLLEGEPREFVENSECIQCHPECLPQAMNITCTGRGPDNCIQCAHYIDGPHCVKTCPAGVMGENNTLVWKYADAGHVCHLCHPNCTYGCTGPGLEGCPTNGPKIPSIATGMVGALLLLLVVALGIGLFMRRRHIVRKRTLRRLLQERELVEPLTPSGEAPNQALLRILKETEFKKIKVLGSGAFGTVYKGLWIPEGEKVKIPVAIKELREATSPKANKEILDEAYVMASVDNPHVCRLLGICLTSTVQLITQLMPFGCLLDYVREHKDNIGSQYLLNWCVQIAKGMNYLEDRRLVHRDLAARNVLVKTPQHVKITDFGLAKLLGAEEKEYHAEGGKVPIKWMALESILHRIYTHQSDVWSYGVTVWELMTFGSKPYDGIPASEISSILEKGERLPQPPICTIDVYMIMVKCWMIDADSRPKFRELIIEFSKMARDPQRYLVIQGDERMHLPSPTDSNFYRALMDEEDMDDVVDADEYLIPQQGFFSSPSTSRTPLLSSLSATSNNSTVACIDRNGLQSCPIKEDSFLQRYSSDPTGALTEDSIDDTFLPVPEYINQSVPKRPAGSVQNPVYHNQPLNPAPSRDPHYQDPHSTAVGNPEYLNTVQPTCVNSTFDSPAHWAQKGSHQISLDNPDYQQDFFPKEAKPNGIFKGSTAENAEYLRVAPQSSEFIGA
# Left-right determination factor 2 (Homo sapiens), sequence (O00292 whole entry, looked up): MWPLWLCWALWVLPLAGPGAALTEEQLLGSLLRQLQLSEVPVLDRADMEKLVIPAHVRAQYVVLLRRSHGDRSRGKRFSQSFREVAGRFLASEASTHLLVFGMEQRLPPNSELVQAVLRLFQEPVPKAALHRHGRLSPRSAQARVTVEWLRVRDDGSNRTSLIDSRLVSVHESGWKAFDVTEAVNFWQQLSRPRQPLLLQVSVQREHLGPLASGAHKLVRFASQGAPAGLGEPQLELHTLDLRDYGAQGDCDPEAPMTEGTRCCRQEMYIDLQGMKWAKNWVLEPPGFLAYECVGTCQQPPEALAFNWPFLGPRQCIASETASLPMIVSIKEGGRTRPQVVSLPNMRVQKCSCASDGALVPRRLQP
# Follistatin-related protein 3 (Homo sapiens), sequence (O95633 whole entry, looked up): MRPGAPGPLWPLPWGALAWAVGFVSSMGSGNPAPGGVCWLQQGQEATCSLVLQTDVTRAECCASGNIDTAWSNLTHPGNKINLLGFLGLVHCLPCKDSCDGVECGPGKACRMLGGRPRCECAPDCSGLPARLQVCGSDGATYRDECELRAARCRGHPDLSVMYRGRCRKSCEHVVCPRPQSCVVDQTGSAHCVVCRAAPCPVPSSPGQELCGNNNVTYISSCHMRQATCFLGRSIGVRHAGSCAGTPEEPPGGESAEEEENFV
Compound,composite z-score [1],composite z-score [2],composite z-score [3],z-score [4],composite z-score [5],composite z-score [6],composite z-score [7],composite z-score [8],composite z-score [9],composite z-score [10],composite z-score [11],z-score [12],composite z-score [13],composite z-score [14],composite z-score [15],composite z-score [16],composite z-score [17],composite z-score [18],composite z-score [19],composite z-score [20]
CC(C)(C)OC(=O)CC[C@]1(C(=O)NCc2ccccc2)N=C(c2ccc(OCCCO)cc2)O[C@H]1c1ccccc1N=[N+]=[N-],1.02,1.36,1.35,-2.19 (inactive),1.21,1.29,-0.0113,1,0.496,0.947,-0.385,-0.5,0.478,2.14,0.756,0.17,0.57,1.11,1.63,2.77
C=CCC(OC(C)=O)[C@@H]1[C@@H](N(Cc2ccc(-c3ccccc3)cc2)C(=O)c2ccc(-c3ccccc3)cc2)c2cc(OCCCO)ccc2N1C(=O)c1ccc(-c2ccccc2)cc1 (stereo not given in full),-0.104,0.603,0.672,-1.34 (inactive),-0.132,-0.0347,-0.137,0.145,-0.141,1.11,-0.172,0.967,0.337,0.681,0.92,-0.11,-0.324,0.347,0.315,0.459
CC(C)[C@@H](C(=O)O)n1cc(-c2ccccn2)nn1,-0.0369,0.98,0.33,-0.015 (inactive),0.0739,0.428,0.278,0.0231,0.418,0.805,0.465,-0.187,0.249,0.51,0.556,-0.0216,0.0039,-0.195,0.539,0.703
C=C(COC)C(=O)CC[C@H](OC(=O)c1ccccc1-c1ccccc1C(=O)O)c1ccccc1OCCO,1.52,-0.227,-0.053,-0.51 (inactive),0.595,0.264,-0.124,0.159,0.307,1.1,-0.15,-1.46,0.273,0.209,-0.749,-0.118,0.267,0.0707,0.423,0.737
CCCC[C@@H](O)C1=C(C)C[C@H]2C(=O)N(C)C(=O)[C@H]2[C@H]1CO,1.42,-0.372,-0.493,-0.72 (inactive),0.755,0.349,0.269,0.229,0.3,-0.301,0.276,0.739,0.322,-0.409,-0.471,-0.0944,0.0141,0.185,0.0605,0.548
O=C(N1CCCCC1)[C@@]1(Cc2ccccc2)N=C(c2ccc(OCCCO)cc2)O[C@H]1c1ccccc1,1.43,1.26,1.31,-1.96 (inactive),0.942,0.258,-0.32,0.606,0.0474,0.766,0.73,-2.94,-0.458,2.45,1.09,0.801,0.106,1.9,2.95,3.12
COc1ccc([Si](C)(C)[C@@H]2[C@@H](CC(=O)N3CCC[C@H]3CO)O[C@]3(C(=O)N(Cc4ccc(N5CCC5=O)cc4)c4ccccc43)[C@H]2C)cc1,1.22,0.123,0.0655,-0.473 (inactive),0.61,0.398,0.35,0.489,0.33,0.194,0.196,-1.96,0.499,0.593,0.343,-0.124,0.257,0.241,0.303,0.428
C=CCNC(=O)[C@@H]1[C@H]2C(=O)O[C@H](c3ccccc3)[C@H](c3ccccc3)N2[C@H](c2ccc(O)cc2)[C@@]12C(=O)Nc1ccc(C#Cc3ccc(OC)cc3)cc12,0.775,0.74,0.273,-0.934 (inactive),0.564,1.26,0.312,0.961,0.389,0.311,0.927,-2.67,0.239,1.61,0.941,-0.0236,1.03,-0.274,1.02,2.75
